Common to all, as to assay: DAPPL (digital affinity profiling via proximity ligation, sequencing); 10 mM Tris-HCl pH 7.5, 50 mM NaCl, 1 mM DTT, 4% glycerol, room temperature, 30 min; GST-TFs on glutathione beads, 16-mer random dsDNA library, 0.1% formaldehyde crosslink after washing; high values mean tight binding
Assay [1] concerns the target T1, FEV (Homo sapiens, UniProt Q99581 1-238).
T1 sequence: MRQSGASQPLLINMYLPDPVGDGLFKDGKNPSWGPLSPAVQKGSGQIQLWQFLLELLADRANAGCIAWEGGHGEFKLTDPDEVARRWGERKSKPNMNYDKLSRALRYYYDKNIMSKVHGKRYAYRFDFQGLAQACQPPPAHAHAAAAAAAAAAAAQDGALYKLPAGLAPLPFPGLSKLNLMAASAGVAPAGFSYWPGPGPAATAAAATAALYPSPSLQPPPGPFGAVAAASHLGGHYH
The conditions noted are these: protein: recombinant; tags: N-terminal GST; dsDNA, one strand shown. In outline:
(§1)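 Binding signal is each hexamer's read frequency for a factor divided by its frequency in the tag-only sample. The factors were GST-fused human transcription factors from yeast, captured on glutathione beads, DNA-barcoded and pooled with that sample. Pools were incubated with 200 nmole of a random double-stranded 16-mer DNA library in Tris/NaCl/DTT/glycerol buffer at room temperature for 30 min, then washed, crosslinked with 0.1% formaldehyde, proximity-ligated with BsaI/T4 ligase (1 h, 37 °C), PCR-amplified and sequenced on an Illumina NextSeq500.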

For assay [2], the target named is ETV5 (Homo sapiens, UniProt P41161 1-510). The conditions noted are these: protein: recombinant; tags: N-terminal GST; dsDNA, one strand shown. In outline: as §1
For assay [3], the target named is HSF1 (Homo sapiens, UniProt Q00613 1-529). The conditions noted are these: protein: recombinant; tags: N-terminal GST; chain copies: 3; dsDNA, one strand shown. The gist of the method: as §1
In assay [4] the target is T2, SPIC (Homo sapiens, UniProt Q8N5J4 1-248).
T2 sequence: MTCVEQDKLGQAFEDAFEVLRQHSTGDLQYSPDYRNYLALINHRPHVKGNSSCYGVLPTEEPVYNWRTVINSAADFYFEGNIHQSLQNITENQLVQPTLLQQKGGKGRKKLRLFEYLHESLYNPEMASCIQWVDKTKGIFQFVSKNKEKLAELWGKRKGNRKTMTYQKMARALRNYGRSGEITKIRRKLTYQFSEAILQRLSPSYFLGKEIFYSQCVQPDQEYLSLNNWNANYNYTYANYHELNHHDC
As to conditions: protein: recombinant; tags: N-terminal GST; dsDNA, one strand shown. In outline:
as §1

For assay [5], the target named is ELF4 (Homo sapiens, UniProt Q99607 1-663). As to conditions: protein: recombinant; tags: N-terminal GST; dsDNA, one strand shown. In outline:
as §1

Assay [6] deals with T3, ELK4 (Homo sapiens, UniProt P28324-2 1-405).
T3 sequence: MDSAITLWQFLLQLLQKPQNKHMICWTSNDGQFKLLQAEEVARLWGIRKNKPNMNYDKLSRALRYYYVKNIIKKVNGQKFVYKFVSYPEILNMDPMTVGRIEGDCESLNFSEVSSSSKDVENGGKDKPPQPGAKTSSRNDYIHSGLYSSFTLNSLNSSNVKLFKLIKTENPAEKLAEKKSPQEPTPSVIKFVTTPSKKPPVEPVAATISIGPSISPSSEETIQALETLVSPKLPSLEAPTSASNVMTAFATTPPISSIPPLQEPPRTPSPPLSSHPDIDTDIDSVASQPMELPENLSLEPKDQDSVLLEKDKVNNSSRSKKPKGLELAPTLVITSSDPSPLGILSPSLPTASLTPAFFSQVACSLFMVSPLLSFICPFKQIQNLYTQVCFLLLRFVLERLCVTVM
As to conditions: protein: recombinant; tags: N-terminal GST; dsDNA, one strand shown. In outline: as §1

The target in assay [7] is T4, ETV2 (Homo sapiens, UniProt O00321 1-342).
T4 sequence: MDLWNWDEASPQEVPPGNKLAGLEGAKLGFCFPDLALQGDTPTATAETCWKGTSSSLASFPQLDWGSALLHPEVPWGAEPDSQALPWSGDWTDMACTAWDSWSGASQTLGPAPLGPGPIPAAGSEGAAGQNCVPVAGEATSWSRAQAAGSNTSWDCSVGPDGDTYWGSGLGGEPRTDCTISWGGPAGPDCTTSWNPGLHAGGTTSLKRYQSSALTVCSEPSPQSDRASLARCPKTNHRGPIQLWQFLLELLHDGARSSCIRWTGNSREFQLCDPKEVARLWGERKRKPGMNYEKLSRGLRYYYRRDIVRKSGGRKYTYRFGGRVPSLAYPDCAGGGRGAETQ
As to conditions: protein: recombinant; tags: N-terminal GST; dsDNA, one strand shown. In outline: as §1

Assay [8] deals with T5, ELF3 (Homo sapiens, UniProt P78545 1-371).
T5 sequence: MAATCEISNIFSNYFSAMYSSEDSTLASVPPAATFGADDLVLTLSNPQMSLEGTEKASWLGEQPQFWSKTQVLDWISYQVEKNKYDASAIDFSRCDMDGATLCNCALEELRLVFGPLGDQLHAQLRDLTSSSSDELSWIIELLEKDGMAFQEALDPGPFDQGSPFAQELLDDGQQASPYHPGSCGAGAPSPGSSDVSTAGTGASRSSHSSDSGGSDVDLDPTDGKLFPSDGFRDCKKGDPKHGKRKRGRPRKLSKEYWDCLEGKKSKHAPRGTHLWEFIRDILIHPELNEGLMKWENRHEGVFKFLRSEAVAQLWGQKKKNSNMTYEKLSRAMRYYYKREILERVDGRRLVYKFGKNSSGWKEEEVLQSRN
The conditions noted are these: protein: recombinant; tags: N-terminal GST; dsDNA, one strand shown. In outline:
as §1

The target of assay [9] is CRX (Homo sapiens, UniProt O43186 1-299). As to conditions: protein: recombinant; tags: N-terminal GST; dsDNA, one strand shown. The gist of the method:
as §1

In assay [10] the target is ETV1 (Homo sapiens, UniProt P50549 1-477). The conditions noted are these: protein: recombinant; tags: N-terminal GST; dsDNA, one strand shown. The gist of the method:
as §1

The target of assay [11] is T6, ERF (Homo sapiens, UniProt P50548 1-548).
T6 sequence: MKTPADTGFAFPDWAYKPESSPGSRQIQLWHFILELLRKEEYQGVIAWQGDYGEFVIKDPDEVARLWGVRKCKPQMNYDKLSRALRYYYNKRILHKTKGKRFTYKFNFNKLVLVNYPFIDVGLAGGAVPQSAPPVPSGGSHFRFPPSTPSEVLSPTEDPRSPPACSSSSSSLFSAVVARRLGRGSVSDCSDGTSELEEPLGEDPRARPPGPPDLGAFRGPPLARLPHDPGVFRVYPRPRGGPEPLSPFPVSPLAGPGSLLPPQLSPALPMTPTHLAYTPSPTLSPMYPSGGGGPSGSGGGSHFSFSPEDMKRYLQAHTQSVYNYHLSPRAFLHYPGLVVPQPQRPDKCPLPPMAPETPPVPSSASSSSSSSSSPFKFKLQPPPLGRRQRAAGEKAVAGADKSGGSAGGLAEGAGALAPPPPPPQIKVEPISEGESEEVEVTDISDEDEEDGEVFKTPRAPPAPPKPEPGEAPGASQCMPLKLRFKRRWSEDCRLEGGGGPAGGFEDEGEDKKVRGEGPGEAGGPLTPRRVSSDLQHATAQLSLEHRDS
The conditions noted are these: protein: recombinant; tags: N-terminal GST; dsDNA, one strand shown. In outline: as §1

For assay [12], the target named is T7, ETV3L (Homo sapiens, UniProt Q6ZN32 1-361).
T7 sequence: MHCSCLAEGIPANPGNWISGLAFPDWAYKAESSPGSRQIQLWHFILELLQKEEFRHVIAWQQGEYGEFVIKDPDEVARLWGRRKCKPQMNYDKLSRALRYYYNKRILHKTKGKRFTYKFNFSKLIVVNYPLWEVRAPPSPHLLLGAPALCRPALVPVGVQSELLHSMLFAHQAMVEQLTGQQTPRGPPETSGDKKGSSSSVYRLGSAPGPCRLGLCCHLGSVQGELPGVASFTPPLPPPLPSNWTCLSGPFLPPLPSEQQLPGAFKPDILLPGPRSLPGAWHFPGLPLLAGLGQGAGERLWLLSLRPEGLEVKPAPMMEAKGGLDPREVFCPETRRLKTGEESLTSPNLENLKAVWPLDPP
As to conditions: protein: recombinant; tags: N-terminal GST; dsDNA, one strand shown. In outline: as §1

In assay [13] the target is T8, ETS2 (Homo sapiens, UniProt P15036 1-469).
T8 sequence: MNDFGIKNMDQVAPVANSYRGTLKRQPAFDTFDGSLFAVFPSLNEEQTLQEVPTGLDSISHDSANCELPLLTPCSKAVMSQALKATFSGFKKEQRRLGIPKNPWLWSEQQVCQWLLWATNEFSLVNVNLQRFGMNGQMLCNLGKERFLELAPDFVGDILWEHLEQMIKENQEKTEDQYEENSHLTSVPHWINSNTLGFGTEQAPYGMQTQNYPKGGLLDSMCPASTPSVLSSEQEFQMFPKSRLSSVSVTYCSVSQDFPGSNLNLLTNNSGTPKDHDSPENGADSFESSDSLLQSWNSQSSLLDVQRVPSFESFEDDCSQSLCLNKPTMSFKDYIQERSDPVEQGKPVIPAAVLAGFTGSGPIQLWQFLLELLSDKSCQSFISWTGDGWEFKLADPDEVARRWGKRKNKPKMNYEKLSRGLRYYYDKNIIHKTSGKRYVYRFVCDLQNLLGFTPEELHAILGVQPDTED
As to conditions: protein: recombinant; tags: N-terminal GST; dsDNA, one strand shown. The gist of the method: as §1

The target of assay [14] is T9, SPDEF (Homo sapiens, UniProt O95238 1-335).
T9 sequence: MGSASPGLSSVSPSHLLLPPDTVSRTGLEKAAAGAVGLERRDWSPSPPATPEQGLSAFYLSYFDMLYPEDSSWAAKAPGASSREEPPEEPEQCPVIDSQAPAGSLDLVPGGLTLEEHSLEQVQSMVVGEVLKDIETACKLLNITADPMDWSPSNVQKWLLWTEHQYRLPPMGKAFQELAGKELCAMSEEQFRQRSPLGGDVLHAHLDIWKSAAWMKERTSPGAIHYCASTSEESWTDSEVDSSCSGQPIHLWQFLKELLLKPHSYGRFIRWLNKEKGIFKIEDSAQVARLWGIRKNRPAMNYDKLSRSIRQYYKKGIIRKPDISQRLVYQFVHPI
The conditions noted are these: protein: recombinant; tags: N-terminal GST; dsDNA, one strand shown. The gist of the method:
as §1

Assay [15] addresses T10, ETV7 (Homo sapiens, UniProt Q9Y603 1-341).
T10 sequence: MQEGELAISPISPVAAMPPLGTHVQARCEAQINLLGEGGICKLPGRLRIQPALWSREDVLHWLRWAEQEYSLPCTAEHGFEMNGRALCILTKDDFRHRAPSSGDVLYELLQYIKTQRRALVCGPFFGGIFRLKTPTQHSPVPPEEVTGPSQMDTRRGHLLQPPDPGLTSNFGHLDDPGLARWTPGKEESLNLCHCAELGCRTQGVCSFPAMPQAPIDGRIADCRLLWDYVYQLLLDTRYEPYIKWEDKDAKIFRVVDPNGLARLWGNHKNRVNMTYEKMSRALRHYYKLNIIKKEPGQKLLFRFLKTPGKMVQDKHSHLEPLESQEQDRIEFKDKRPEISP
As to conditions: protein: recombinant; tags: N-terminal GST; dsDNA, one strand shown. The gist of the method: as §1

Assay [16] concerns the target T11, ELF5 (Homo sapiens, UniProt Q9UKW6-2 1-255).
T11 sequence: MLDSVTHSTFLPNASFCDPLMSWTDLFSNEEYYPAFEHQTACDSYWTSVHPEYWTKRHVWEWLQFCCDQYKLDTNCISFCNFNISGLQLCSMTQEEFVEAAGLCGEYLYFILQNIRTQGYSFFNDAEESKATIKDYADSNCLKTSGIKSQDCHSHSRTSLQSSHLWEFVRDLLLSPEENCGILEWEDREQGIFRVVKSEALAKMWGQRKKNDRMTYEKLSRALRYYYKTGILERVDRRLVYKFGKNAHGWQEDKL
As to conditions: protein: recombinant; tags: N-terminal GST; dsDNA, one strand shown. In outline: as §1

Assay [17] addresses T12, ETV3 (Homo sapiens, UniProt P41162-2 1-143).
T12 sequence: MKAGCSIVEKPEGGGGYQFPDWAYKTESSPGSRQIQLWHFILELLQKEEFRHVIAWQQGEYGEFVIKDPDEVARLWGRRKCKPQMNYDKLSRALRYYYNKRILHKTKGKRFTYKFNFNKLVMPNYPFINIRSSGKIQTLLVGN
As to conditions: protein: recombinant; tags: N-terminal GST; dsDNA, one strand shown. The gist of the method:
as §1

The target in assay [18] is ETV6 (Homo sapiens, UniProt P41212 1-452). The conditions noted are these: protein: recombinant; tags: N-terminal GST; dsDNA, one strand shown. The gist of the method: as §1
ETV6, sequence (P41212 whole entry): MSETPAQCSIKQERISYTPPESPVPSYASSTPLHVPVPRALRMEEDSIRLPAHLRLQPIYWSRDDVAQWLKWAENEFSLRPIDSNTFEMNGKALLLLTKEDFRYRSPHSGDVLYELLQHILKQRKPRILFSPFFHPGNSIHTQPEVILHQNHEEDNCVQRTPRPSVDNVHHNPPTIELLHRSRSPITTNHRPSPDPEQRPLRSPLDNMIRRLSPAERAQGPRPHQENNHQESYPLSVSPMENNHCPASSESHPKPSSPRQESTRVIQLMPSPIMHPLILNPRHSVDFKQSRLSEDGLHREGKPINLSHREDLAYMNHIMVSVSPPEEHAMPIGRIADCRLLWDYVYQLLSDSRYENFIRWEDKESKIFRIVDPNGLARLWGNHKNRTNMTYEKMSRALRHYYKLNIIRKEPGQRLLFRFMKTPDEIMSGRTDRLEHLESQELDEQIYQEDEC

ETV1, sequence (P50549 whole entry): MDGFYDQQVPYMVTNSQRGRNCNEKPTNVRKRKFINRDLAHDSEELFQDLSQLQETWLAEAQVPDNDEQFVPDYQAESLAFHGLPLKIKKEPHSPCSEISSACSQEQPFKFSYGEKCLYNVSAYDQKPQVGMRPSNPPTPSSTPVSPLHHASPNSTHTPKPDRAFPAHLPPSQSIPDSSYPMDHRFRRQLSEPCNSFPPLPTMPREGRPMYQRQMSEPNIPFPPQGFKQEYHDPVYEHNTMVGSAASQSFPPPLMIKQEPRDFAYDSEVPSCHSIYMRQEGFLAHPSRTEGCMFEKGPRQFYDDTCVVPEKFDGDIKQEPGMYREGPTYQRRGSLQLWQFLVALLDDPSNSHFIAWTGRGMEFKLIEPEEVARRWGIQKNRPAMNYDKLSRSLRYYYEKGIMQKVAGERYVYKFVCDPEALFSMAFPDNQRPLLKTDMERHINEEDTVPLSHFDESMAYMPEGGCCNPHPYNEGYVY
ETV5, sequence (P41161 whole entry): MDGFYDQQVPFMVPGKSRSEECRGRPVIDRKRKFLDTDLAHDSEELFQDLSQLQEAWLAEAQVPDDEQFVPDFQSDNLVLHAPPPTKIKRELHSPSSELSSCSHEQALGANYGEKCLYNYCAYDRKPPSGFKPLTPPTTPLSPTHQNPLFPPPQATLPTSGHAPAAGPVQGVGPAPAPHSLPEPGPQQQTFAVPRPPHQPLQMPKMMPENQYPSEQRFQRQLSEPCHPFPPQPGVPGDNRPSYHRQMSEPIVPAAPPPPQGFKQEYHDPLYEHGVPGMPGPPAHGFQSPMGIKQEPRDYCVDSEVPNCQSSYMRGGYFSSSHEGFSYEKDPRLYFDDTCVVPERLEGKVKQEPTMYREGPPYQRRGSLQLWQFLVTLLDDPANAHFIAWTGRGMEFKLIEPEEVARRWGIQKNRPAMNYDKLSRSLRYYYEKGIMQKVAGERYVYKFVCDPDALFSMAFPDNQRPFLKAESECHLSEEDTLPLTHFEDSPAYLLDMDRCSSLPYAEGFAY
CRX, sequence (O43186 whole entry): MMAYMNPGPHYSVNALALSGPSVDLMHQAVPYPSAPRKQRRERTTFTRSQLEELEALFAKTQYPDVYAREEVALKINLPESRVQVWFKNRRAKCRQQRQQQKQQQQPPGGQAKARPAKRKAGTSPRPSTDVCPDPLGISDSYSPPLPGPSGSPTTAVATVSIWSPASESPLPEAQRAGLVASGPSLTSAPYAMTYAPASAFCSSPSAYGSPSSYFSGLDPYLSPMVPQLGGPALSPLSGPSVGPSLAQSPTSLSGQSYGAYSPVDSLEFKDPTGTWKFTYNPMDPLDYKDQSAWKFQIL
HSF1, sequence (Q00613 whole entry): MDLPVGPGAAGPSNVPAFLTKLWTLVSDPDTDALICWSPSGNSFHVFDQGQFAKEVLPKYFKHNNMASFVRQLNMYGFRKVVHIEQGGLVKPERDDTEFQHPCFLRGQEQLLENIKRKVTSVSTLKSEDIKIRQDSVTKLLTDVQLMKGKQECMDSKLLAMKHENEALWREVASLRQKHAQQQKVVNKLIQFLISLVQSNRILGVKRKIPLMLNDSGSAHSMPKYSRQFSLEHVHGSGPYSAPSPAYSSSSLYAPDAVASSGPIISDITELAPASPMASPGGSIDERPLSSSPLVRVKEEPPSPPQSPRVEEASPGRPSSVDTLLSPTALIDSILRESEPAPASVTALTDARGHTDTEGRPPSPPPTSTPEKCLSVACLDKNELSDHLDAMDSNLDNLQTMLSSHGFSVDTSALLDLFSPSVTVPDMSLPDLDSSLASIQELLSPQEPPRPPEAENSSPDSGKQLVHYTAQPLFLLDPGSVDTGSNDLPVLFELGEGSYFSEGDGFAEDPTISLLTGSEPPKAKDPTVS
ELF4, sequence (Q99607 whole entry): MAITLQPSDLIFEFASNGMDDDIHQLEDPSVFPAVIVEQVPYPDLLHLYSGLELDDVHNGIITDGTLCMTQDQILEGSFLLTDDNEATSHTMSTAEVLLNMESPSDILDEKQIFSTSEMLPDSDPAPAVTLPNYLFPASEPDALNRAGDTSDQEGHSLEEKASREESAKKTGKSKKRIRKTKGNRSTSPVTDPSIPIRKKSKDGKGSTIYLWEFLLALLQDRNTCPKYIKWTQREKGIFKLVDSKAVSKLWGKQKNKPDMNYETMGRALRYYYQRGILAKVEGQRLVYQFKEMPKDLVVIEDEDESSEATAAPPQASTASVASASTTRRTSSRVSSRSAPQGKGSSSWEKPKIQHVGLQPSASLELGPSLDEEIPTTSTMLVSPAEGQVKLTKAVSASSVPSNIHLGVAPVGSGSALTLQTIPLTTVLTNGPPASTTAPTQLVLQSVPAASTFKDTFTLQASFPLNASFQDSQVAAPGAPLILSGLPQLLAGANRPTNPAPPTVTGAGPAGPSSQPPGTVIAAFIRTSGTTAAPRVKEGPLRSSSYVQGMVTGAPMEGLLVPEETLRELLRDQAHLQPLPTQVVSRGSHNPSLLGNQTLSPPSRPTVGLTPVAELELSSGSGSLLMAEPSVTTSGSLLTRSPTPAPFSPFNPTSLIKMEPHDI

For the sequence ATGACT, the binding signal in [1] is 1.4 fold enrichment (6-mer frequency, TF over GST control); in assay [2], 1.43 fold enrichment (6-mer frequency, TF over GST control); in [3], 1.21 fold enrichment (6-mer frequency, TF over GST control); in assay [4], 1.47 fold enrichment (6-mer frequency, TF over GST control); in assay [5] it was 1.41 fold enrichment (6-mer frequency, TF over GST control); in assay [6], 1.39 fold enrichment (6-mer frequency, TF over GST control). Also, the binding signal in [7] was 1.41 fold enrichment (6-mer frequency, TF over GST control); in assay [8], 1.46 fold enrichment (6-mer frequency, TF over GST control); in [9], 1.25 fold enrichment (6-mer frequency, TF over GST control); in assay [10] it was 1.36 fold enrichment (6-mer frequency, TF over GST control); in assay [11], 1.36 fold enrichment (6-mer frequency, TF over GST control); in [12], 1.47 fold enrichment (6-mer frequency, TF over GST control). For the same sequence, the binding signal in [13] was 1.42 fold enrichment (6-mer frequency, TF over GST control); in assay [14] it was 1.29 fold enrichment (6-mer frequency, TF over GST control); in assay [15], 1.38 fold enrichment (6-mer frequency, TF over GST control); in assay [16], 1.32 fold enrichment (6-mer frequency, TF over GST control); in assay [17] it was 1.27 fold enrichment (6-mer frequency, TF over GST control); in assay [18] it was 1.3 fold enrichment (6-mer frequency, TF over GST control).

The record behind these values is article PMC7862700, “An all-to-all approach to the identification of sequence-specific readers for epigenetic DNA modifications on cytosine”.
